The supplement of paper PMC8387472

Key:
Details in all cases: mESC; 2uM; 72 h treatment, harvest day 5
[1] = compound: O=c1cc(N2CCOCC2)oc2c(-c3ccc4c(c3)OCCO4)csc12; experiment: fraction of edited reads among all mapped reads; higher = more Cas9 editing
Mercaptopurine (6-MP) = compound: S=c1[nH]cnc2nc[nH]c12 [Mercaptopurine (6-MP)]; experiment: as above
[2] = compound: S=c1nc[nH]c2nc[nH]c12 [6-Mercaptopurine (6-MP) Monohydrate]; experiment: as above
[3] = compound: CC(=O)O/N=C1\C(=O)N(Cc2cc(Cl)ccc2Cl)c2ccc(Cl)cc21; experiment: fraction of microhomology deletions among edited reads; higher = more MH deletions
[4] = compound: CC(C)(C#N)c1ccc(N2C(=O)OCc3cnc4ccc(-c5cnc6ccccc6c5)cc4c32)cc1; experiment: as above
[5] = compound: CCCCOc1c(C(=O)c2c(F)cc(C)cc2F)c[nH]c2nncc1-2; experiment: as above
[6] = compound: CCN1CCN(CC(=O)Nc2ccc(-c3cccc4c(=O)cc(N5CCOCC5)oc34)c3sc4ccccc4c23)CC1; experiment: as above
[7] = compound: CCc1c2c(nc3ccc(OC(=O)N4CCC(N5CCCCC5)CC4)cc13)-c1cc3c(c(=O)n1C2)COC(=O)[C@]3(O)CC [Irinotecan HCl Trihydrate]; experiment: as above
[8] = compound: CCn1c(=O)c(-c2ccc(Cl)cc2Cl)cc2cnc(Nc3ccc(N4CCNCC4)c(F)c3)nc21; experiment: as above
[9] = compound: CNc1ccc([N+](=O)[O-])c(Nc2ccc3[nH]ncc3c2)n1; experiment: as above

Row | Target | fraction of edited reads among all mapped reads [1] | fraction of edited reads among all mapped reads (Mercaptopurine (6-MP)) | fraction of edited reads among all mapped reads [2] | fraction of microhomology deletions among edited reads [3] | fraction of microhomology deletions among edited reads [4] | fraction of microhomology deletions among edited reads [5] | fraction of microhomology deletions among edited reads [6] | fraction of microhomology deletions among edited reads [7] | fraction of microhomology deletions among edited reads [8] | fraction of microhomology deletions among edited reads [9]
1 | 47.0 (DMSO control at this site: 1-bp insertion 0.095, MH deletion 0.585, edited 0.118) GAGTGGTCCCGAGCCAGGAACTGTGTGTGTTGCAGGGGGGCAGTAACTCCCCAACTCCCTC | 0.0673 | 0.143 | 0.101 | 0.564 | 0.539 | 0.518 | 0.62 | 0.473 | 0.597 | 0.542
2 | 17.0 (DMSO control at this site: 1-bp insertion 0.112, MH deletion 0.348, edited 0.058) CCATAGCGCGATAAATATGACGGCTCATCCTGTATGACGGCTCATCCTGTATCAACTGTCC | 0.037 | 0.0873 | 0.069 | 0.396 | 0.391 | 0.416 | 0.509 | 0.411 | 0.358 | 0.402
3 | 22.0 (DMSO control at this site: 1-bp insertion 0.573, MH deletion 0.229, edited 0.045) CTGATGGTTGAAGGATTTAGCCGGGGTCCTAGACGCCGGGGTCCTAGACGAAAGGGCCACG | 0.0255 | 0.0686 | 0.0558 | 0.159 | 0.162 | 0.122 | 0.296 | 0.125 | 0.168 | 0.117
4 | 30.0 (DMSO control at this site: 1-bp insertion 0.074, MH deletion 0.67, edited 0.142) GAGCTGGCATGAGTATTTGTGCCACATGGCTCCCACATGGCTCCACATGCAAGTTTGAAAC | 0.0819 | 0.165 | 0.115 | 0.699 | 0.725 | 0.723 | 0.761 | 0.727 | 0.708 | 0.699
5 | 46.0 TTAAGAGCAATGTTCACGCAACTTGAAATTATATCTGTGGTCTTCAAATTGTCTTTTGTCA |  |  | 0.0652 |  | 0.597 | 0.422 |  |  |  | 0.376
6 | 39.0 (DMSO control at this site: 1-bp insertion 0.328, MH deletion 0.371, edited 0.204) CTGCACAGTCACTTAGGATAGGAGAAGATGATGTATAGGGTTTAGTGGGAGATGTTGCAAG | 0.121 | 0.243 | 0.167 | 0.412 | 0.405 | 0.358 | 0.539 | 0.384 | 0.367 | 0.332
7 | 45.0 (DMSO control at this site: 1-bp insertion 0.017, MH deletion 0.666, edited 0.101) TTACACAGCATGAACTGCTAGGTGATGATGTCAGATTCGGTTTTACTAACTTCTCCAAAAA | 0.0613 | 0.128 | 0.092 | 0.623 | 0.655 | 0.62 | 0.654 | 0.631 | 0.655 | 0.622
8 | 32.0 (DMSO control at this site: 1-bp insertion 0.03, MH deletion 0.85, edited 0.898) AGAAGTCCAGGATCAGGGGGACTGGGGTCGGGAGGGTGGGGCAGGAAGGAAGCCAGAATCA | 0.84 | 0.906 | 0.874 | 0.93 | 0.904 | 0.914 | 0.912 | 0.901 | 0.905 | 0.895
9 | 7.0 (DMSO control at this site: 1-bp insertion 0.128, MH deletion 0.374, edited 0.098) TACTCAACCGAGACCTACGCGAACCGAAATCGTATGCCGGTGCGCAAGCAGGGCTGGCGTC | 0.067 |  | 0.0891 | 0.489 | 0.456 | 0.404 | 0.477 | 0.484 | 0.417 | 0.442
10 | 26.0 (DMSO control at this site: 1-bp insertion 0.518, MH deletion 0.262, edited 0.026) AGGGCGCGCCCCACGCACTCTGCGGCAAGTCCCTCTGCGGCAAGTCCTCGGCCCGGAAGAC | 0.0106 | 0.04 | 0.0282 | 0.289 | 0.324 | 0.27 | 0.54 | 0.29 | 0.331 | 0.256
11 | 38.0 (DMSO control at this site: 1-bp insertion 0.063, MH deletion 0.487, edited 0.17) GGGCTGGGTGCTAAAATGAGGAGCTCCAAGAAGACTGAGGTGAACCTGGAGGCCCCTGAGC | 0.0925 | 0.193 | 0.157 | 0.497 | 0.485 | 0.505 | 0.546 | 0.488 | 0.513 | 0.501
12 | 19.0 (DMSO control at this site: 1-bp insertion 0.121, MH deletion 0.101, edited 0.057) TCTGCAGGGGTCGGAACCCGGGGGCTAGGGCTATCCCGGGGGCTAGGGCTATTAGCGAACC | 0.0353 | 0.0901 | 0.0729 | 0.203 | 0.175 | 0.215 | 0.187 | 0.222 | 0.147 | 0.197
13 | 2.0 (DMSO control at this site: 1-bp insertion 0.364, MH deletion 0.356, edited 0.125) GGTGCCCCCGAGACCTACGCGAACCGAAATCGATGTCCGGTGCGCAAGCAGGGCTGGCGTC | 0.0694 | 0.166 | 0.112 | 0.422 | 0.343 | 0.375 | 0.513 | 0.414 | 0.384 | 0.345
14 | 16.0 (DMSO control at this site: 1-bp insertion 0.172, MH deletion 0.29, edited 0.05) CGGACTGCACACATGGGTAGGATCGTGCACGCGAGGTAGGATCGTGCACGCGAAGTTATTC | 0.0306 | 0.0811 | 0.0574 | 0.319 | 0.293 | 0.294 | 0.34 | 0.252 | 0.308 | 0.252
15 | 40.0 (DMSO control at this site: 1-bp insertion 0.072, MH deletion 0.192, edited 0.189) GCGAATCAACTGTTCAACAACAGCAGCAGCCACCTGGAGGACTACAGTGGCCTGTCCGTGT | 0.107 | 0.24 | 0.175 | 0.2 | 0.177 | 0.179 | 0.26 | 0.196 | 0.21 | 0.184
16 | 20.0 (DMSO control at this site: 1-bp insertion 0.349, MH deletion 0.138, edited 0.084) TACAGGTGTAGACTGGTTACGTGGCTGCGGAATTGACTGGTTACGTGGCTGCGGAATTTTG | 0.0465 | 0.111 | 0.082 | 0.235 | 0.239 | 0.174 | 0.285 | 0.222 | 0.12 | 0.136
17 | 42.0 (DMSO control at this site: 1-bp insertion 0.145, MH deletion 0.655, edited 0.132) GGGCTAAACCTATGAGCACAGTAGAACTAAGGGTGGGTGGTGTAGCTAAAGAACTTGACCA | 0.0994 | 0.171 | 0.109 | 0.699 | 0.678 | 0.696 | 0.734 | 0.672 | 0.706 | 0.633
18 | 15.0 GCGCCTCCAATGACCCAGTGGGATCCTACTCCATAATGGGATCCTGGGGATTCCTCGCTCC |  |  | 0.132 | 0.354 | 0.378 |  |  |  |  | 
19 | 35.0 (DMSO control at this site: 1-bp insertion 0.01, MH deletion 0.72, edited 0.098) CCACTTTTAGAGAGGGTGAAAATCATCAGTTATCATCAGGGCAACAAATTGCTTTCTCCTA | 0.0645 | 0.127 | 0.0862 | 0.754 | 0.761 | 0.781 | 0.788 | 0.732 | 0.729 | 0.732
